Shiga toxin inh: Shiga toxin inhibition | inhibition, % at 38.7 µM | 9.2% of 290,000 active | Vero cells, Shiga toxin protein synthesis inhibition reporter; in the data active = inhibition mostly above about 28%, no sharp cut-off; inactive = mostly below about 43%; note: 0% is about no effect
AMA1-RON2 inh: AMA1-RON2 (P. falciparum) interaction inhibition. Potency, µM (doses to about 58.2 µM), for the others: at the highest dose activity change, negative = inhibition, actives largely listed as inhibitors. AlphaScreen AMA1-biotinylated RON2 peptide binding. 0.2% of 360,000 active. AID 720542;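 note: potency is the fitted concentration of half-maximal effect; 0% = vehicle wells and -100% = peptide control; nearly all actives have a fitted effect of over 45% in size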
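AMA1 (3D7) with his tag at 25 nM final met compounds first, then biotinylated RON2 peptide at 25 nM; detection used donor plus acceptor beads, 10 µg/mL apiece, read by AlphaScreen after 30 min at room temperature.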
Pf growth 96h: P. falciparum growth inhibition at 96 hours; P. falciparum luciferase reporter growth, 96 h; Potency, µM (series often up to 28.7 µM), for inactives: top-dose activity change, negative = inhibition, most hits filed as inhibitors; 6.9% of 320,000 active; note: potency is the fitted concentration of half-maximal effect; % is set by controls: 0 for no effect and ±100 for the full control effect
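Luminescence readout: decreased luciferase signal marks inhibited growth of reporter-expressing P. falciparum in infected red cells (2% hematocrit, 0.05% parasitemia final), exposed to compound two generations (96 h, 37 C, 5% CO2).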
SARS PLpro yeast: inhibitors of SARS-CoV papain-like protease in yeast | Potency, µM (titrated, usually from 32.9 µM), for inactives: at the highest dose activity, positive = growth rescue, most hits filed as activators | S. cerevisiae expressing SARS-CoV PLpro, growth rescue | AID 485353 | 0.19% of 330,000 active; calls by dose curve; note: potency is the fitted concentration of half-maximal effect; 0% is about no effect; nearly all actives have a fitted effect of over 55% in size
CHX counter: counter-screen for Shiga toxin inhibitors: cycloheximide protein synthesis inhibition; cell reporter, cycloheximide protein synthesis inhibition counterscreen; max response, %; 12% of 300,000 active; AID 2314; in the data active = max response mostly above about 13%, no sharp cut-off; inactive = mostly below about 14%; note: read at 38.3 µM for the half of the compounds with a filed dose; 0% is about no effect
Pf growth 48h: inhibits P. falciparum growth in the first generation, 48 h; P. falciparum luciferase growth in erythrocytes, 48 h; Potency, µM (top dose mostly 28.7 µM), for inactives: top-dose activity change, negative = inhibition, actives largely listed as inhibitors; 5.9% of 310,000 active; AID 504832; note: potency is the fitted concentration of half-maximal effect; % is set by controls: 0 for no effect and ±100 for the full control effect
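Compounds are pin-transferred into medium, infected erythrocytes (2% hematocrit, 0.1% parasitemia final) are added, and plates sit one parasite generation at 37 C in 5% CO2. Detection reagent is then added and luminescence measured.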
Active calls of the source: *; ? = inconclusive; nt = no result given; [ ] = another dose, or the depositor's remark. In the library only some 19% were active in any assay of this set; here they are far more common. Unless noted, calls come from the whole dose curve; as a rule, active = well fitted curve in the direction sought with a large enough effect; inconclusive = small, poorly fitted or top-dose-only effect, or another doubt; inactive = no such curve, though single readings can be large; an effect the other way counts as inactive or inconclusive.

SMILES	Shiga toxin inh	AMA1-RON2 inh	Pf growth 96h	SARS PLpro yeast	CHX counter	Pf growth 48h
O=C(NCC[C@@H]1CC[C@@H](NS(=O)(=O)Cc2ccccc2)[C@@H](CO)O1)C1CC1	nt	0%	nt	nt	nt	nt
CCC(=O)Nc1ccc(C(=O)Nc2cccc(C)n2)cc1	62*	-14%	156%	0%	35*	121%
Cc1ccc(C(=O)OCC(=O)c2ccc[nH]2)s1	76*	-2%	43%	0%	30*	116%
O=c1cc(N2CCc3ccccc3C2)[nH]c(=O)n1-c1ccc(Cl)cc1	25	-5%	-19%	12%	-4	51%
CCOC(=O)Cn1c(S(=O)(=O)Cc2ccccc2Cl)nc(-c2ccccc2)c1-c1ccccc1	8	-8%	2.6µM*	4%	1	9.3µM*
N#Cc1c(N)nc2c(c1-c1ccc3c(c1)OCO3)CCc1ccccc1-2	15	38%[11.6 µM]	-12%	-23%	0	4.1µM*
CSc1ccccc1OCc1cc(C(=O)NC2CCc3ccccc32)no1 (stereo not given)	9	0%	19%	6%	9	-17%
CN(C(=O)c1cc2ccccc2cc1O)C1CCCCC1	23	2%	-26%	-4%	21*	?
CCOc1ccc(N=Nc2c(C)noc2C)cc1	41	2%	?	-7%	28*	29%
c1ccc(-c2csc(CN3CCCCC3)n2)cc1	nt	-11%	nt	nt	nt	nt
CCn1cc(C(=O)O)c(=O)c2cc(F)c(N3CCN(C(=S)NC(=O)c4ccc(F)cc4)CC3)cc21	24	106%	?	-1%	7	?
COc1ccccc1CNC(=O)C(Cc1c[nH]c2ccccc12)NC(=O)OCc1ccccc1 (stereo not given)	-19	-9%	?	7%	-3	-18%
Cc1ccc(N=c2c([N+](=O)[O-])nn(-c3ccccc3)n2O)c(C)c1	98*	?	nt	-5%	32*	?
Cc1csc(NC(=O)CSc2nncs2)n1	nt	8%	22%	-2%	nt	33%
COC(=O)c1c(C)[nH]c(/C=N/Nc2ccccc2)c1C	60	11%	?	1%	20*	5.2µM*
Cc1cccc(C)c1NC(=O)c1sc(N)nc1-c1ccccc1	-6	10%	9%	4%	-5	-1%
COc1ccc(C(=O)CN2C(=O)c3ccccc3S2(=O)=O)cc1Br	11	5%	?	9%	6	-20%
C/C(=N\NC(=O)c1cccs1)c1cccnc1	72	46%	35%	2%	17	42%
C[N+]1(CCCCSc2ccc(O)cc2)CCCCC1	-14	-6%	-12%	-4%	8	9.3µM*
CCOC(=O)N1CCN(C(=O)c2c[nH]c3ccc(S(=O)(=O)N(C)c4ccc(F)cc4)cc3c2=O)CC1	-7	-9%	?	1%	-2	-20%
COc1ccc(OC)c(C(=O)CSc2nnc(-c3ccc(OC)c(OC)c3)o2)c1	2	nt	11%	-1%	-5	-14%
N#Cc1c(-c2ccc3c(c2)OCO3)csc1N	83*	-15%	34%	-13%	28*	54%
Nc1nc(SCC(=O)Nc2c(Br)cc([N+](=O)[O-])cc2Br)n[nH]1	2	-3%	35%	-6%	-5	-4%
COc1cccc(CNC(=O)c2cccc(S(=O)(=O)N3CCN(Cc4ccccc4)CC3)c2)c1	nt	8%[11.6 µM]	nt	nt	nt	nt
CSCCC(NS(=O)(=O)c1cccc(C(F)(F)F)c1)C(=O)Nc1ccccc1N1CCCC1 (stereo not given)	nt	9%	15µM*	0%	nt	?
SMILES	Shiga toxin inh	AMA1-RON2 inh	Pf growth 96h	SARS PLpro yeast	CHX counter	Pf growth 48h
CCC(C)NC(=O)c1ccc2nc(-c3ccc(OC)c(OC)c3)c(-c3ccc(OC)c(OC)c3)nc2c1 (stereo not given)	-11	0%	13µM*	1%	8	2.9µM*
CCS(=O)(=O)c1ccc2oc(Nc3ccc(OC)cc3)nc2c1	38	-18%	69%	-1%	22	65%
COc1cc(/C=N/NC(=O)c2cccc(NC(=O)c3ccccc3C)c2)ccc1O	-8	16%	?	-3%	-2	-9%
CC(=O)Nc1ccc(NC(=O)c2cccc(Oc3ccccc3)c2)cc1	-7	-2%	12%	23%	-2	15%
Cc1ccc2sc(-c3ccc(NC(=O)/C=C\C(=O)O)cc3)nc2c1	112*	-8%	?	-1%	40*	364%
CC(C)C(C(=O)Nc1ccncc1)c1ccc(Cl)cc1 (stereo not given)	-14	9%	1.5µM*	nt	1	3.3µM*
COc1ccccc1N(C)S(=O)(=O)c1ccc(C)c(C(=O)NCc2ccccn2)c1	nt	47%	?	2%	nt	10µM*
COc1ccc(C(C)=O)cc1CSc1ccc2c(c1)OCCO2	28	10%	-16%	0%	15	-10%
COc1cc(NC(=O)C2CCCCC2)c(OC)cc1NC(=O)CN1CCCCC1	-6	-6%	?	5%	-6	16%
O=S(=O)(c1ccc(SCCOc2ccc(Cl)cc2)nc1)N1CCCC1	nt	34%	?	-1%	nt	13µM*
COc1ccc(CCNC(=O)c2ccccc2NC(=O)C2=C(C)OCCS2)cc1OC	12	-8%	?	22%	13	?
Cc1ccc(NC(=S)Nn2cnnc2)c(C)c1	-13	nt	25%	7%	-2	4%
O=C(N/N=C/C(Br)=C/c1ccccc1)c1n[nH]c2c1CCC2	145*	48%	nt	-28%	42*	-29%
OCCC1CN(Cc2nc(-c3ccccc3)cs2)CCN1C1CCCC1 (stereo not given)	-3	16%	-16%	-1%	-1	?
CCC(C)NC(=O)c1cc2c(=O)n(CC)c3ccccc3c2s1 (stereo not given)	9	9%	?	1%	12*	8%[0.00184 µM]
COc1cc(/C=C/c2ccc3cccc(O)c3n2)c(Br)cc1O	93*	nt	21%	-9%	40*	?
CCOc1ccc(-c2nnc(-c3ccccc3)o2)cc1	77*	12%	2.1µM*	27%	29*	50%
S=C(NCCc1ccccc1)NN=C1CCCCCC1	78*	26%	?	0%	54*	1%
C[C@H](CO)N1C[C@H](C)[C@@H](CN(C)Cc2ccncc2)OCc2cnnn2CCCC1=O	nt	-6%	nt	nt	nt	nt
CCCCC	nt	nt	?	nt	nt	-14%
O=C(/C=C/c1ccccc1)Nc1ccc(NC(=O)c2cccs2)cc1	3	4%	3%	0%	-5	-3%
CCN(CC)S(=O)(=O)c1ccc(/C=C/C(=O)OCC(=O)NCc2cccs2)cc1	nt	-8%	3%	-2%	nt	?
Cc1cccc(Oc2ccc(NC(=O)c3ccccc3C(=O)O)cc2)c1	24	-11%	32%	0%	20	106%
Cc1ccc(S(=O)(=O)NC2(C(F)(F)F)C(=O)Nc3c2c(=O)[nH]c(=O)n3-c2ccccc2)cc1 (stereo not given)	-15	-10%	10%	-17%	-1	12%
Cc1cccc(NC(=O)Nc2ccc(Br)cc2)n1	59*	-6%	1%	1%	29*	106%

Screens deposited in PubChem BioAssay by National Center for Advancing Translational Sciences (NCATS).
